Bead autofluor – flagged as autofluorescent in microsphere protease counterscreen. compound autofluorescence counterscreen, microsphere flow cytometry; active compounds read high. fluorescence intensity (no concentration beside the values). 360,000 compounds, 3.1% hits. AID 624483; in the data active = fluorescence intensity above about 16000; inconclusive = no clear call, values can overlap the other calls
Vc quorum ag – quorum light induction in luxS cqsA deficient V. cholerae; V. cholerae BH1578 lux reporter, luminescence, 6 h; activation, % at 18.7 µM; 350,000 compounds, 0.16% hits; in the data active = activation mostly above about 9.7%, no sharp cut-off; inconclusive = no clear call, values can overlap the other calls; inactive = mostly below about 3.7%
BoNT-A LC inh2 – blocks Botulinum neurotoxin A light chain protease. multiplex microsphere protease substrate cleavage, flow cytometry. inhibition, % at 10 µM. 360,000 compounds, 0.17% hits. AID 588499
Anthrax LF inh2 – inhibitors of Bacillus anthracis lethal factor protease | P15917 | AID 588501 | inhibition, % at 10 µM | 360,000 compounds, 0.12% hits | multiplex microsphere protease cleavage assay, LF
Target sequence (P15917 whole entry, looked up): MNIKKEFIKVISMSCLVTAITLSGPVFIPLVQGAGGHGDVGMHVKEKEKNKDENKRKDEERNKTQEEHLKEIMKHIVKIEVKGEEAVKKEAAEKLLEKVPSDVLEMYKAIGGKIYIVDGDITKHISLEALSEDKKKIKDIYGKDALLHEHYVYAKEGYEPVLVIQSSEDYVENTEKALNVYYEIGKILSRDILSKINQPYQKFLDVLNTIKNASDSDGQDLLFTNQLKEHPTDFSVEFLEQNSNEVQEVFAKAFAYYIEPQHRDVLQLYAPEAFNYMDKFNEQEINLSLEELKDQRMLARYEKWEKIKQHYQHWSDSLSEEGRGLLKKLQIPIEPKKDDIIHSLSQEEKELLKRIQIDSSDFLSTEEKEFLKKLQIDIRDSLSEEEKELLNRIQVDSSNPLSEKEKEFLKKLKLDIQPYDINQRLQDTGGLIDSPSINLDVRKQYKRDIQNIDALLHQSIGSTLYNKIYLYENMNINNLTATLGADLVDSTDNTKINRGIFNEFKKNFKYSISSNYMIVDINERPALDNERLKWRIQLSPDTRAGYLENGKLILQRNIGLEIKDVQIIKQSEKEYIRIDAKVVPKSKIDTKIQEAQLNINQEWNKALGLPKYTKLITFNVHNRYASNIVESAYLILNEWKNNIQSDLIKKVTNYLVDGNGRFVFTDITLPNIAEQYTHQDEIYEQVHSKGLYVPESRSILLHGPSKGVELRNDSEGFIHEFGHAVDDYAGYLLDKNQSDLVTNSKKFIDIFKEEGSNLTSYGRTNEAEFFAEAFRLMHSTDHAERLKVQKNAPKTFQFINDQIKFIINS
BoNT F protease – BoNT F light chain protease inhibition. Multiplex microsphere protease cleavage assay, flow cytometry. inhibition, % at 10 µM. 360,000 compounds, 0.22% hits. AID 588497; in the data active = inhibition above about 35%, passing the limit was not always enough; inconclusive = no clear call, values can overlap the other calls
A number is an active result; i = inactive; ? = inconclusive; nt = no result shown. This is a sample that favours compounds with a hit; in the whole collection about 3.5% have one here. Cut-off read from the data, not from the text of the source, unless noted: active = inhibition above about 30%; inconclusive = no clear call, values can overlap the other calls; inactive = below that.

SMILES	Bead autofluor	Vc quorum ag	BoNT-A LC inh2	Anthrax LF inh2	BoNT F protease
COc1cc(/C=C2\SC(=S)N(CC(=O)Nc3ccccn3)C2=O)cc(OC)c1OC	i	i	38.6	i	i
CCOC(=O)c1ccc(NC(=S)NC(=O)COc2ccccc2)cc1	i	i	i	i	i
COc1nc(N)c(S(=O)(=O)c2ccccc2C)cc1C#N	19846	i	i	i	i
O=S(=O)(/C=C/c1ccccc1)NC1CCCCCC1	i	i	i	i	i
CCOC(=O)NC1CCS(=O)(=O)C1 (configuration not stated)	i	i	i	i	i
CCCOc1ccc(C(=O)OCC(=O)c2c(N)n(C)c(=O)n(C)c2=O)cc1OCC	i	i	i	i	i
O=C(c1cccc(-c2ccccc2)c1)N1CC[C@@H](N2CCC(O)CC2)[C@H](O)C1	19128	i	i	i	i
COc1cccc(NC(=O)CN2C(=O)COc3ccc(S(=O)(=O)N4CCC(C)CC4)cc32)c1	i	i	i	i	i
CC(C)c1ccc(NC2CCCN(C(=O)C3=NN(C)C(=O)CC3)C2)cc1 (configuration not stated)	i	i	i	i	i
CCCCn1c(N)c(N(CC(C)C)C(=O)C2CCN(S(=O)(=O)c3ccc(C)c(C)c3)CC2)c(=O)[nH]c1=O	i	i	i	i	i
COc1ccc2c(c1)c1c(n2C)[C@@H]2CC=C(CO)[C@@H](C1)N2C	i	i	i	i	i
CC(C)c1ccc(C(=O)Nc2ccc(S(=O)(=O)NC3=NCCCCC3)cc2)cc1	i	i	i	i	i
Cc1cc(N2C(=O)C3C4CCC(C4)C3C2=O)no1 (configuration not stated)	i	i	i	i	i
Cc1ccc(C(=O)n2nc(C#N)c(C#N)c2N)cc1	i	i	i	i	i
O=C(Nc1ccccc1)OCN1C(=O)c2ccccc2C1=O	17484	i	i	i	i
Cc1n[nH]c(=S)n1/N=C/c1ccccc1OCc1ccc(Cl)cc1	19713	i	?	i	i
Cc1nc(SCC(=O)NCCc2ccccc2)c2oc3ccccc3c2n1	16266	i	i	i	i
Cc1ccc(SCC(=O)OCC(=O)NCCc2ccccc2)cc1C	i	i	i	i	i
CC(C)Cn1c(SCC(=O)c2ccc(Cl)s2)nnc1-c1ccco1	22317	i	i	i	i
CCN(CC)C(=O)COn1c(SCC(=O)N(CC)CC)nc2ccccc2c1=O	19592	i	i	i	i
O=C(Nc1ccccc1Cl)N1CCn2c(nc3ccccc32)C1	i	i	i	i	i
Clc1ccccc1Nc1ncnc2c1nnn2Cc1ccccc1	16216	i	?	i	i
CN(C)S(=O)(=O)c1ccc(S(=O)(=O)NCc2ccc3c(c2)OCO3)cc1	i	i	i	i	38
CN(C)c1ccc(CN(C(=O)C2COc3ccccc3O2)C2CCS(=O)(=O)C2)cc1 (configuration not stated)	19479	i	i	i	i
S=c1nc(Cc2ccc(Cl)cc2)[nH]c2ccccc12	i	i	i	i	i
SMILES	Bead autofluor	Vc quorum ag	BoNT-A LC inh2	Anthrax LF inh2	BoNT F protease
Cc1ccc(C(c2nnnn2C2CCCCC2)N(C)C2CCCCC2)cc1 (configuration not stated)	i	i	i	i	i
CC1CN(CCOc2ccc(F)cc2)CC(C)O1 (configuration not stated)	i	i	i	i	36
COC(=O)[C@]12CCCCC=C1N(CCC1=CCCCC1)C(=O)[C@H](CC(=O)N1CCOCC1)C2	i	nt	i	i	i
Cc1noc(C)c1CSCC(=O)N1CCN(c2ccc(F)cc2)CC1	16984	i	i	i	i
CCOC(=O)c1sc(NC(=O)c2ccc(CC)s2)nc1C	19861	i	i	i	i
Cc1cccc(-c2nnc3n2N=C(c2ccccc2)CS3)c1	20710	i	?	i	i
Cc1ccc(S(=O)(=O)NCCC(=O)NCc2ccccc2)cc1	21858	i	i	i	i
Cn1c(CNC(=O)CNC(=O)Cc2ccc(F)cc2)cc(=O)n(C)c1=O	i	i	i	i	i
COc1ccc(N2CCN(C(=S)NCc3ccccc3)CC2)cc1	i	i	i	i	i
O=C(C1=NN[C@@H]2C(=O)N(c3cccc(C(F)(F)F)c3)C(=O)[C@H]12)c1cnccn1	i	i	i	i	?
CC(C)OCCCNC(=O)[C@H]1N2C(=O)c3ccccc3C2SC1(C)C (some centres not stated)	i	i	i	i	i
COc1cc(C)ccc1OCc1cc(C(=O)N2CCC(c3ccc(F)cc3)C2)no1 (configuration not stated)	i	i	i	i	i
CCOc1cc(C2c3c(oc4cc(C)c(Cl)cc4c3=O)C(=O)N2Cc2ccco2)ccc1O (configuration not stated)	21623	i	i	i	i
C#CCOCCOCCOCCNc1nc(N2CCOCC2)nc(N2CCN(C(=O)Cn3cc(CCCCN)nn3)CC2)n1	i	i	i	i	i
